Source: PubChem BioAssay (NCI)
About 83,000 compounds went through this panel and 20% of them were active in at least one assay; those are over-represented in the sample as a whole.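 Cell lines were cultured in 96-well plates, exposed to a single compound concentration, and assessed for percent growth 48 hours later.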 Values without a mark were called inactive. Calls of active or inactive are those of the source. Rule for the calls: active = growth percent below 10; inactive = the rest.

Legend:
Test in all cases: NCI-60 one-dose screen, 48 h (100 = growth as untreated, 0 = no growth, -100 = all killed)
[1] = system: T-47D breast; conditions: 10 µM unless noted
[2] = system: BT-549 breast; conditions: 10 µM unless noted
[3] = system: MDA-MB-435 melanoma; conditions: 10 µM unless noted
[4] = system: SW-620 colon; conditions: 10 µM unless noted
[5] = system: MCF7 breast; conditions: 10 µM unless noted
[6] = system: HCT-116 colon; conditions: 10 µM unless noted
[7] = system: HCC-2998 colon; conditions: 10 µM
[8] = system: KM12 colon; conditions: 10 µM unless noted

Row | Compound | growth [1] | growth [2] | growth [3] | growth [4] | growth [5] | growth [6] | growth [7] | growth [8]
1 | CNC(=O)c1cc(Oc2cccc3nc(Nc4ccc(Oc5ccccc5)cc4)ccc23)ccn1 | 43.3% | 57.2% | 66.1% | 87.8% | 43.2% | 48% | 94% | 67.8%
2 | C=CC[n+]1c(/C=C/C=C2\N(C)c3ccccc3C2(C)C)sc2ccc(OC)cc21 | 12.1% | 14.6% | 12.8% | 19.9% | 6.97% (active) | 11.6% | 30.2% | 13.4%
3 | CCOc1cc2ncc(C#N)c(Nc3ccc(OCc4ccccn4)c(Cl)c3)c2cc1NC(=O)/C=C/CN(C)C | 15.9% | 39.4% | -87.7% (active) | -63.9% (active) | -6.35% (active) | -81.2% (active) | 50.8% | -60% (active)
4 | CCNCCNc1cc(-c2ccc(Cl)c(Cl)c2)c(C#N)c2nc3ccccc3n12 | -60.8% (active) | -70.5% (active) | -95% (active) | -67.3% (active) | -72% (active) | -87.3% (active) | -87.1% (active) | -86.6% (active)
5 | Nc1ccc(S(=O)(=O)O)c2cc(S(=O)(=O)O)cc(O)c12 | 120% | 99% | 110% | 107% | 104% | 93.7% | 117% | 102%
6 | Cc1ccc(-n2nc(C(C)(C)C)cc2NC(=O)NCc2cc(F)ccc2Oc2ccc3c(cnn3CCO)c2)cc1 | -3.04% (active) | 21.3% | 7.09% (active) | 25.7% | 7.9% (active) | 6.75% (active) | 19.9% | 8.7% (active)
7 | Cn1cc(-c2ncnc3ccc(-c4cnc(Cl)c(NS(C)(=O)=O)c4)cc23)c2ccccc21 | -23.9% (active) | 4.5% (active) | 7.19% (active) | 21.3% | 7.57% (active) | 20.3% | 17.7% | 25.3%
8 | COC(=O)[C@H](Cc1ccccc1)NC(=O)[C@@H](OC)[C@@H]1Cc2cc3cc(OC4CC(OC5CC(O)C(O)C(C)O5)C(O)C(C)O4)c(C)c(O)c3c(O)c2C(=O)[C@H]1OC1CC(OC2CC(OC3CC(C)(O)C(O)C(C)O3)C(O)C(C)O2)C(O)C(C)O1 (some centres not stated) | 2.51% (active) | -62.4% (active) | -69.4% (active) | 6.79% (active) | 3.21% (active) | 1.85% (active) | -45.2% (active) | -5.45% (active)
9 | Nc1cc2c(cc1Br)-c1c(C(=O)O)cccc1C2O (configuration not stated) | 105% | 114% | 105% | 110% | 95.4% | 96.4% | 112% | 99.3%
10 | CC(=O)CC1CCCC1c1ccc2ccccc2c1 (configuration not stated) | 90% | 109% | 111% | 106% | 95.9% | 104% | 86.8% | 106%
11 | COc1cc2ncnc(Oc3cccc(NC(=O)Nc4cc(C(C)(C)C(F)(F)F)on4)c3)c2cc1OC | 9.47% (active) | 37.4% | 13.3% | 27.4% | 37.8% | 10.8% | 52.8% | 42.4%
12 | Cc1c(NC(=O)OC[C@@H]2COCCN2)cn2ncnc(Nc3ccc4c(cnn4Cc4cccc(F)c4)c3)c12 | -16.7% (active) | 0.365% (active) | 2.07% (active) | 1.74% (active) | 1.5% (active) | 0.842% (active) | 3.83% (active) | 8.03% (active)
13 | COc1ccc(Nc2ncccc2NC(=O)c2cn(Cc3cccc(Oc4ccccc4)c3)nn2)cc1 | 79.1% | 93.6% | 77.8% | 106% | 89.9% | 92.4% | 115% | 84.8%
14 | O=C1OCC2=C1C(c1cccc(F)c1)c1cc3c(cc1N2CCO)OCCO3 (configuration not stated) | 46.8% | 43.6% | -40.7% (active) | 26.8% | 15.6% | 11.2% | 8.09% (active) | 14%
15 | CC/C(=C(/c1ccc(Cl)cc1)c1ccc(OCCN2CCCCC2)cc1)c1ccc(Cl)cc1 | 43.9% | 85.9% | 86.4% | 65.2% | 26.6% | 61.3% | 89.4% | 69.2%
16 | COC(=O)[C@]12CC[C@@H](C)[C@H](C)[C@@H]1C1=CC[C@@H]3[C@@]4(C)C(C=O)=C[C@@](C)(COS(C)(=O)=O)C4=CC[C@@]3(C)[C@]1(C)CC2 | -10.6% (active) | -43.5% (active) | -73.8% (active) | -85.2% (active) | -16.8% (active) | -81.2% (active) | -83.5% (active) | -73% (active)
17 | O=C1C=CC2(NN=C(c3ccccc3)N2c2ccc(Cl)cc2)c2cccc(O)c21 (configuration not stated) | 87.2% | 33.5% | -91.5% (active) | 52.5% | 45.4% | 26.1% | 64.4% | 58.6%
18 | COCCN1CCN(Cc2ccc(-c3n[nH]c4c3C(=O)c3c(NC(=O)NN5CCOCC5)cccc3-4)cc2)CC1 | 12.7% | -24.2% (active) | -46.4% (active) | -25% (active) | -33.2% (active) | -48.2% (active) | -35.8% (active) | -66.3% (active)
19 | CCc1cnn2c(NCc3ccc[n+]([O-])c3)cc(N3CCCC[C@H]3CCO)nc12 | -16.9% (active) | -15.7% (active) | -35.4% (active) | -4.01% (active) | 1.85% (active) | 1.22% (active) | -37.3% (active) | 1.55% (active)
20 | Cc1oc2c(C(=O)N/N=C\c3ccc(O)cc3O)c[nH]c2c1C | 25.7% | -8.94% (active) | 42.8% | 39.3% | 8.09% (active) | 10.8% | 9.7% (active) | 28.9%
21 | Cc1ccc(F)c(NC(=O)Nc2ccc(-c3cccc4[nH]nc(N)c34)cc2)c1 | 1.25% (active) | 29.2% | 16.8% | 14.9% | 2.81% (active) | 6.9% (active) | -6.88% (active) | 2.63% (active)
22 | COc1ccc(/C(C)=C(\c2ccc(Cl)cc2)c2ccc(OCCN3CCCCCC3)cc2)cc1 | 39.6% | 63.5% | 65.9% | 45% | 36.5% | 38.3% | 82.1% | 31.2%
23 | NC[C@@](O)(c1ccc(Cl)cc1)c1ccc(-c2cn[nH]c2)cc1 | -57.9% (active) | 14.6% | 12.2% | 7.7% (active) | -22.2% (active) | 0.471% (active) | 12.7% | 16.6%
24 | COc1ccc(-c2nc(N)ncc2Oc2ccccc2OC)c(O)c1 | 35.5% | 36% | -16.6% (active) | 20.6% | 23.4% | 15.9% | 50.6% | 29.5%
25 | Cc1csc(-c2nnc(Nc3ccc(Oc4ncccc4-c4ccnc(N)n4)cc3)c3ccccc23)c1 | 30.5% | 60.4% | 31.9% | 20.3% | 12% | 22.1% | 36.1% | 19.2%
26 | COc1ccc(-c2ccc3c(N4CCOC[C@@H]4C)nc(N4CCOC[C@@H]4C)nc3n2)cc1CO | -35% (active) | -6.65% (active) | -14.1% (active) | 8.32% (active) | 5.12% (active) | 21.9% | 10.3% | 13.1%
27 | COc1cc2nc(Nc3cccc(Cl)c3)nc(N)c2cc1OC | 84.5% | 78.6% | 84.7% | 83.6% | 81.5% | 33.7% | -59.3% (active) | 61.4%
28 | C=C1C(=O)O[C@H]2[C@H]1CC/C(C=Nc1c(N)cc(C(F)(F)F)cc1C(F)(F)F)=C\CC[C@@]1(C)O[C@@H]21 | -27% (active) | -31.5% (active) | -71.9% (active) | -54.9% (active) | -2.09% (active) | -72.8% (active) | -77.5% (active) | 14.4%
29 | Nc1ncnc2c1c(-c1cccc(OCc3ccccc3)c1)cn2C1CC(CN2CCC2)C1 (configuration not stated) | -38.2% (active) | 33% | -43.6% (active) | 3.94% (active) | -22% (active) | 9.54% (active) | 17% | 6.66% (active)
